Nrf2 activator = qHTS of Nrf2 Activators. AREc32 ARE-luciferase reporter (MCF7-derived line), luminescence, 24 h. Potency, µM (series often up to 46.1 µM), inactives show top-dose activation, actives largely listed as activators. 0.31% of 410,000 active; note: potency is the fitted concentration of half-maximal effect; % of control where 0% means no effect; nearly all actives have a fitted effect of over 65% in size
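Nrf2 activation is followed as ARE-luciferase induction in the AREc32 line after one day of compound treatment; luminescence is read with Steady-Glo.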
TCR activator = Activators of T cell receptors: qHTS campaign. primary human leukocytes, anti-CD3, IL-2 HTRF, 48 h. Potency, µM (series often up to 9.22 µM), for the others: top-dose activation of IL-2 secretion, hits mostly activators. 330,000 tested, under 10 active. AID 504894, 2011; note: % of control where 0% means no effect
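Activity was scored as IL-2 release from primary human leukocytes given only a TCR signal (a-CD3 beads) plus compound for 48 hr. Detection used a two-antibody HTRF format read at 665nm.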
AT treatment = qHTS Assay for Identifying a Potential Treatment of Ataxia-Telangiectasia; F2112 A-T fibroblasts, KAP-1 phosphorylation AlphaLISA; neocarzinostatin DNA damage 30 min before lysis; AID 485349, 2010; 0.19% of 320,000 active; Potency, µM (titrated, usually from 57.5 µM), for the others: top-dose activation, actives largely listed as activators; note: potency is the fitted concentration of half-maximal effect; % of control where 0% means no effect; nearly all actives have a fitted effect of over 45% in size
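hTERT-immortalized A-T patient fibroblasts (F2112), 500 cells/well in OPTI-MEM, 1% FBS, got compounds for 60 min, then NCS for 30 min at 37C. Lysates were then assayed for phospho-KAP-1 by AlphaLISA (anti-pKAP1 donor, anti-KAP1 acceptor beads), 6 hr at 25C.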
CCT modulator = High-Throughput Screening for Modulators of Cytosolic Chaperonin Activity. AID 651819, 2012. purified chaperonin ATPase assay, HTRF ADP detection, 30 min. 0.3% of 360,000 active. activity change, % (test concentration not listed), hits read low; in the data active = activity change below about -30%; note: % is set by controls: 0 for no effect and ±100 for the full control effect
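ATPase activity: ADP formed was measured by HTRF Transcreener (665/615 nm ratio) after 30 min at 37 deg C with 10 uM ATP. Compounds screened at one 76 uM concentration against 40 or 20 nM TRiC in Tris pH 7.4/KCl/MgCl2/DTT buffer.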
A549 tox = Nrf2 qHTS screen for inhibitors: counterscreen for cytotoxicity; AID 504648, 2011; 0.16% of 390,000 active; A549 ARE-Fluc cells, CellTiter-Fluor viability, 18-24 h; Potency, µM (highest dose often 46 µM), for inactives: at the top dose activity change, negative = cytotoxicity, hits mostly inhibitors; note: potency is the fitted concentration of half-maximal effect; % is set by controls: 0 for no effect and ±100 for the full control effect
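Cytotoxicity counterscreen: CellTiter-Fluor fluorescence was measured in A549 ARE_Fluc cells after 18-24 h of compound exposure in a concentration series. The subsequent BugLite luminescent read reports ARE-luciferase activity.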
Nrf2 block = Nrf2 qHTS screen for inhibitors. AID 504444, 2011. A549 ARE-Fluc reporter, luciferase luminescence, 18-24 h. 2.1% of 360,000 active. Potency, µM (series often up to 46 µM), for inactives: at the highest dose activity change, negative = inhibition, hits mostly inhibitors; note: potency is the fitted concentration of half-maximal effect; % is set by controls: 0 for no effect and ±100 for the full control effect; nearly all actives have a fitted effect of over 60% in size
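A549 ARE_Fluc cells (5000/well, 5% FBS OPTI-MEM) pre-incubated 2 h, then treated with compounds 18-24 h at 37C/5% CO2 in concentration-response. CellTiter-Fluor viability read first; BugLite luciferase luminescence after 15 min at room temperature gives Nrf2 activity.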
* = called active by the depositor; ? = inconclusive; nt = no result shown; ! = a repeat was not active; [ ] = another dose, or the depositor's remark. In the library only some 2.6% were active in any assay of this set; here they are far more common. Unless noted, calls come from the whole dose curve; as a rule, active = well fitted curve in the direction sought with a large enough effect; inconclusive = small, poorly fitted or top-dose-only effect, or another doubt; inactive = no such curve, though single readings can be large; an effect the other way counts as inactive or inconclusive.

SMILES	Nrf2 activator	TCR activator	AT treatment	CCT modulator	A549 tox	Nrf2 block
COCCCc1cc(F)c(S(=O)(=O)N2CCN(S(=O)(=O)c3ccc4c(c3)OCCO4)CC2)cc1F	nt	nt	nt	nt	1%	-23%
CC1CCN(c2ncnc3ccccc23)CC1	0%	0%[46.1 µM]	0%	-1	-14%	15µM*
O=C(c1cc(-c2ccccc2)on1)N1CCCc2ccccc21	24%	-3%	11%	-1	6%	7%
COc1ccc(S(=O)(=O)NCc2ccncc2)cc1NC(=O)c1ccccc1	3%	-13%	35%	-5	-7%	6.5µM*
O=C(NC(=S)Nc1ccc(Cl)cn1)c1cccs1	6.3µM*	1%	-1%	-1	3%	?
Fc1ccccc1-c1ccc(/C=N/Nc2nc3ccccc3[nH]2)o1	11µM*	2%[46.1 µM]	6%	0	4%	?
Cc1ccccc1N=C(NO)c1cccnc1	0%	3%	4%	0	1%	4%
COc1ccc(N=c2scc(-c3ccc(OC)cc3)n2CCO)cc1	2%	12%[46.1 µM]	-6%	1	-24%	18µM*
O=C(CCl)Nc1ccc2c(c1)OCO2	14µM*	nt	-1%	-1	-3%	-1%
O=S(=O)(NCc1ccc2c(c1)OCO2)c1ccc2c(c1)oc1ccccc12	3%	nt	6%	-2	-15%	21µM*
Cc1csc2ncnc(N3CCN(C(=O)Nc4ccc(OC(F)(F)F)cc4)CC3)c12	4%	-8%	8%	-2	?	23µM*
CCc1cccc(CC)c1NC(=O)CSc1nc2ccc(N3C(=O)C4C(C3=O)[C@H]3C=C[C@@H]4C3)cc2s1 (stereo not given in full)	0%	0%[46.1 µM]	-1%	3	-10%	13µM*
CCN(CC)c1ccc(/C=N/Nc2nc3ccccc3[nH]2)c(O)c1	14%	-7%	1%	-31*	?	26µM*
COCCCNC(=O)c1c(NC(=O)Cc2coc3cc(C)cc(C)c23)sc2c1CCCC2	5%	nt	nt	nt	3%	3%
O=S(=O)(c1ccc2c(c1)OCCO2)N1CCN(S(=O)(=O)c2cccc3cccnc23)CC1	nt	nt	nt	nt	9%	12%
Cc1ccc(C(=O)Nc2ccccc2)cc1S(=O)(=O)Nc1ccccc1	6%	nt	nt	nt	-1%	?
Cc1ccc(CNC(=O)C(=O)NCC2OCCN2S(=O)(=O)c2ccc3c(c2)OCCO3)cc1 (stereo not given)	0%	1%	5%	0	8%	10µM*
CCOC(=O)C1=C(COC(=O)/C=C/c2ccc(F)cc2)NC(=O)NC1C (stereo not given)	4%	nt	nt	0	nt	nt
CCOc1ccc(/C=C2\SC(=O)N(CCNC(=O)C3COc4ccccc4O3)C2=O)cc1OC (stereo not given)	1%	-4%	0%	-35*	-7%	?
COc1cccc(NS(=O)(=O)c2ccc3c(c2)NC(=O)C(C)S3)c1 (stereo not given)	2%	2%	1%	-2	-13%	21µM*
COc1ccc2cc3cc(C(=O)NCCN4CCN(c5ccccc5F)CC4)oc3nc2c1	0%	3%	0%	-1	?	18µM*
Cc1cc(C)c(/C=C/c2onc(C)c2S(=O)(=O)N2CCC(C(=O)NCCc3ccccc3)CC2)c(C)c1	4%	nt	nt	nt	15%	nt
CCN1C(=O)N[C@@H](c2cccc(C(F)(F)F)c2)C(C(=O)OC)=C1C	0%	0%	nt	-4	6%	-23%
COc1ccccc1-c1noc(-c2ccc(NC3CCCC3)c([N+](=O)[O-])c2)n1	12%	nt	nt	nt	1%	-6%
COc1ccc(-c2cc(C)nc(SCC(=O)c3cccc([N+](=O)[O-])c3)n2)cc1	0%	-3%	-8%	-46*	-22%	21µM*
SMILES	Nrf2 activator	TCR activator	AT treatment	CCT modulator	A549 tox	Nrf2 block
O=C(Nc1nnc(-c2ccco2)o1)c1ccc([N+](=O)[O-])s1	2%	12%	-4%	3	?	21µM*
O=c1cc(CN2CCN(S(=O)(=O)c3cccc(Cl)c3)CC2)c2ccc(O)cc2o1	0%	2%	12%	1	2%	3%
Cc1nnnn1/C(=C\c1ccccc1)C(=O)OCC(=O)N(C)C1CCS(=O)(=O)C1 (stereo not given)	6%	-4%	3%	-3	-2%	-13%
Cc1cccc(N2CCN(C(=O)CS(=O)(=O)Cc3nc(-c4ccccc4F)oc3C)CC2C)c1 (stereo not given)	0%	3%	-10%	0	-9%	16µM*
CC(C)Cc1ccc(S(=O)(=O)Nc2ccc3[nH]c(=O)[nH]c3c2)cc1	1%	-8%	-27%	4	0%	18µM*
COc1cccc(N2CCN(C(=O)CN3CCSc4ccc(S(=O)(=O)N(C)C)cc43)CC2)c1	-1%	nt	nt	nt	-1%	nt
O=C(Nc1ccccc1F)c1coc(=O)c(Br)c1	27%	8%	0%	-24	-7%	?
Cc1cc(N2CCN(C)CC2)ccc1NC(=O)c1c2c(nc3ccccc13)CCN(Cc1ccccc1)C2	28%	-1%	5%	-2	10µM*	18µM*
CN(CC(=O)Nc1ccc(F)c(F)c1)S(=O)(=O)c1cccs1	2%	10%	0%	-40*	-10%	-22%
O=C(CNc1n[nH]c(=O)[nH]c1=O)N/N=C/C1CC=CCC1 (stereo not given)	3%	0%	32µM*	-2	1%	9%
CN(Cc1cnc2nc(N)nc(N)c2n1)c1ccc(C(=O)N[C@@H](CCC(=O)O)C(=O)O)cc1	0%	9%	nt	1	-18%	1.5µM*!
Cn1nnnc1Sc1ncnc2scc(-c3cccc(C#N)c3)c12	nt	nt	nt	nt	?	16µM*
Cc1cc(C)cc(Nc2nc(-c3ccc(S(=O)(=O)N4CCCC4)cc3)cs2)c1	-1%	-5%[46.1 µM]	-2%	-3	2%	?
COc1ccccc1Nc1nn2c(=O)c3ccc(C(=O)NC4CCC(C)CC4)cc3nc2s1 (stereo not given)	-1%	nt	nt	nt	6%	?
N#Cc1ccccc1Oc1ccccc1C=O	-1%	7%	-5%	-2	0%	8%
O=[N+]([O-])c1ccc(Nc2ccccc2)c2nonc12	20%	1%	-34%	-2	?	-28%

Compound activity: PubChem, National Center for Advancing Translational Sciences (NCATS)
